This is an account of results in PubChem BioAssay (NCATS).

The target of experiment [1] is Lysosomal acid glucosylceramidase (Homo sapiens) (UniProt P04062). Kind of experiment: Glucocerebrosidase-p2 (AID 348; in the data active = potency below about 10 µM; note: potency is the fitted concentration of half-maximal effect). The following applies: purified GBA, blue fluorogenic substrate, 40 min. The essentials: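 Compounds titrated from 0.6 nM upwards against 0.2 nM enzyme in pH 5.9 citric acid/KH2PO4, taurocholate, tween-20; blue fluorogenic substrate 80 uM, 40 min room temperature, stopped and read Ex 365/Em 440 for AC50.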
Lysosomal acid glucosylceramidase (Homo sapiens), sequence (P04062 whole entry, looked up): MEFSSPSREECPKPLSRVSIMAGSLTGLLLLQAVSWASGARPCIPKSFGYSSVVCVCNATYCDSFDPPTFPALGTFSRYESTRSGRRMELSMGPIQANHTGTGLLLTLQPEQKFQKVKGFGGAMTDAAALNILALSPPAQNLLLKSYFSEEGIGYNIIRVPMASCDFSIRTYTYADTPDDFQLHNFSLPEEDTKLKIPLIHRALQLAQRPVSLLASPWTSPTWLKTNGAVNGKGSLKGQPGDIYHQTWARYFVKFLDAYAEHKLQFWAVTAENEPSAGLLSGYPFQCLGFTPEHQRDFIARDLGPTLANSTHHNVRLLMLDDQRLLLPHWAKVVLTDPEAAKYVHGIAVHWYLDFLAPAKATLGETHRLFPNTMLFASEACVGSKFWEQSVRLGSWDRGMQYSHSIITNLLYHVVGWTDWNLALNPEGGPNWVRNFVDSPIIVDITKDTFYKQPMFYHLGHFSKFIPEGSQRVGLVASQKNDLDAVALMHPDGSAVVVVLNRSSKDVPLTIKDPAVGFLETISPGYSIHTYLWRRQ

Experiment [2] in a line: AP1 Signaling Pathway (AID 357). Note: % is set by controls: 0 for no effect and ±100 for the full control effect. Conditions: ME-180 AP-1-bla reporter, EGF-induced, beta-lactamase ratio, 5 h; at 7.69 µM (top of the series) unless noted. In a few lines: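 ME-180 cells with beta-lactamase reporter under AP-1 response element, stimulated with EC50 EGF; compounds tested in titration series, 5 h at 37 °C. CCF4 substrate added 2.5 h at room temperature; 460/530 nm emission ratio gave %activity and AC50.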

For experiment [3], the target named is Cytochrome P450 1A2 (Homo sapiens) (UniProt P05177). Kind of experiment: p450-cyp1a2 (AID 410; calls by dose curve; note: potency is the fitted concentration of half-maximal effect). Conditions: recombinant CYP1A2, luciferin-ME demethylation, luminescence; series mostly up to 11.4 µM. The essentials: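 20nM CYP1A2 with 100uM Luciferin-ME (at Km) in 100mM KPO4; compound preincubated 10 min, NADPH regeneration added, 60 min at room temperature. Luciferin quantified by luminescence after detection reagent; normalized to 57 uM furafylline.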
Cytochrome P450 1A2 (Homo sapiens), sequence (P05177 whole entry, looked up): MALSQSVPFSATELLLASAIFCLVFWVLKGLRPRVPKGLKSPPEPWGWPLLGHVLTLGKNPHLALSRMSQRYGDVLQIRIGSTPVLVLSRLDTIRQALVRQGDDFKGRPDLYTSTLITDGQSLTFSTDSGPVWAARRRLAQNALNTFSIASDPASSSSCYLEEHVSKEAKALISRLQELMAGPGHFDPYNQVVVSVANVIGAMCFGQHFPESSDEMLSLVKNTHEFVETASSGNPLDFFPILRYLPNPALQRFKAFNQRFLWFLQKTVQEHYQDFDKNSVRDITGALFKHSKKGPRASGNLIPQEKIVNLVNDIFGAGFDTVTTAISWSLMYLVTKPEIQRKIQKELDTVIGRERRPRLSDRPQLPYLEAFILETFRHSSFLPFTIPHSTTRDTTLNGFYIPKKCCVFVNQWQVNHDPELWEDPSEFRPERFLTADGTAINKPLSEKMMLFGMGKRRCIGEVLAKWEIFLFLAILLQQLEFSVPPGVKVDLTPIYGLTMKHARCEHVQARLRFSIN

Experiment [4] in a line: NFAT Signaling Pathway (AID 444).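 Note: carbachol stimulus at about its EC50 of 1 µM final; % is set by controls: 0 for no effect and ±100 for the full control effect.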 Conditions: Jurkat NFAT-bla M1, carbachol, beta-lactamase ratio, 5 h; at 7.69 µM (top of the series) unless noted. The essentials: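 Jurkat cells with NFAT-driven β-lactamase reporter and co-expressed M1 receptor, stimulated with carbachol (final 1 uM, ~EC50), compound titration, 5 h at 37 °C. CCF4 loaded 1 h at RT; 460/530 nm ratio gave %activity and AC50.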

A short description of experiment [5]: Stat Signaling Pathway (AID 446).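 Note: ME-180 cervical cancer cells given 40 pM IL-6 alongside compound; SIE-controlled beta-lactamase reporter measured as 460/530 nm FRET emission ratio; % is set by controls: 0 for no effect and ±100 for the full control effect.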 Conditions: ME-180 (cervical carcinoma) SIE beta-lactamase reporter, IL-6 stimulated, 5 h; at 7.69 µM (top of the series) unless noted. In a few lines:
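IL-6/STAT signaling read in ME-180 cells via an SIE beta-lactamase reporter. Stimulus was 40 pM IL-6 (its AC50) for 5 hrs, so both activation and inhibition register.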

Experiment [6] deals with Glucocorticoid receptor (Homo sapiens) (UniProt P04150). Kind of experiment: GR-GFP Redistribution (AID 450;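 active = compounds whose dose series gives a full or clear partial fitted curve of increased nuclear translocation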; note: potency is the fitted concentration of half-maximal effect). Conditions: U2OS GR-GFP nuclear translocation, laser cytometry, 2 h.
Glucocorticoid receptor (Homo sapiens), sequence (P04150 whole entry, looked up): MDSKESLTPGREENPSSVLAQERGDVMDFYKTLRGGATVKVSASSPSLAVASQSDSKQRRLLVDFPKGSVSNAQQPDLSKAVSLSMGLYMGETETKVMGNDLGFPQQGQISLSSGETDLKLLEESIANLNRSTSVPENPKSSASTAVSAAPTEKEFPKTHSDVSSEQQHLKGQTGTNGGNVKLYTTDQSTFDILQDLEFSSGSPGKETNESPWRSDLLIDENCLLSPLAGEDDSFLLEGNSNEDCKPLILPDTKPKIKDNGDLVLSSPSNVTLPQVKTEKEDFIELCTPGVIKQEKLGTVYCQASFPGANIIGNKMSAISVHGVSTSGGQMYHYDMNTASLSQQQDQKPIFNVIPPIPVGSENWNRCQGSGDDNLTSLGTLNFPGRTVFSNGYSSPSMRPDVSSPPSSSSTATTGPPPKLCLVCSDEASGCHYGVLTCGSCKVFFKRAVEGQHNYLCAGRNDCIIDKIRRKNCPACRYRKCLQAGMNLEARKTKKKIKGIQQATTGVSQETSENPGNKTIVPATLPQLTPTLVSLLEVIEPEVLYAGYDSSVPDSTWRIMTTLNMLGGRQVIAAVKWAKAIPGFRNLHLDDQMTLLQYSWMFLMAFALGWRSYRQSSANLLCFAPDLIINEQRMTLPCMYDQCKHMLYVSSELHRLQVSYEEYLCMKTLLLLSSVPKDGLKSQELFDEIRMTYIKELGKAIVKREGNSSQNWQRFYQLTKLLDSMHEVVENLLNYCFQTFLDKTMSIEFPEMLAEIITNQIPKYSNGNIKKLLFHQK
The target is the same in experiment [7]. Kind of experiment: GR-EFC Redistribution (AID 451; calls by dose curve; note: potency is the fitted concentration of half-maximal effect). The following applies: CHO-K1 GR-EFC translocation, beta-gal luminescence, 2 h. The essentials:
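CHO-K1 cells expressing nuclear EA and GR-ED fragments of b-gal; compounds titrated up to 46 uM final, 2 h at 37 C. GR nuclear translocation read as complemented b-gal luminescence after 1 h RT detection.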

Experiment [8] has as its target Mitogen-activated protein kinase 10 (Mus musculus) (UniProt Q61831). Put plainly: JNK3 AlphaScreen Assay (AID 530).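 Note: kinase came from lysate of stimulated human HepG2 cells; signal reports phosphorylation of biotinylated GST-cJun 1-79 at Ser73 with 10 µM ATP; % is set by controls: 0 for no effect and ±100 for the full control effect.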 The following applies: JNK3 lysate, c-Jun phosphorylation; series mostly up to 57.1 µM. In a few lines:
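Pre-activated (IL-1β/TNFα) JNK3 in HepG2 lysates phosphorylates biotin-GST-cJun(1-79), 10 uM ATP; anti-phospho-cJun(Ser73) AlphaScreen read at room temperature, pH 7.6 Tris buffer. Compounds pre-incubated 15 min as titrations.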
On the technique in general: In Alpha technology, singlet oxygen from a donor bead excites a nearby acceptor bead.

The target in experiment [9] is 3',5'-cyclic-AMP phosphodiesterase 4B (Homo sapiens) (UniProt Q07343). Kind of experiment: qHTS Assay for Inhibitors of PDE-IV (AID 607; active = well fitted activation curve with a large enough effect in the main read-out, with a control signal flat, not every such curve was filed as active; note: % of control where 0% means no effect). Conditions: HEK293 ACTOne CNG channel cells, membrane potential fluorescence; series mostly up to 22.9 µM. In a few lines:
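Live HEK293 cells with a modified cyclic nucleotide-gated (CNG) channel report intracellular cAMP via membrane-potential dye fluorescence (ex 535/em 590 nm). Endogenous PDE-IV was targeted. Compounds were tested at up to 22.9 uM final; RO 20-1724 100 uM served as control.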
A general note: Quantitative high-throughput screening tests each substance at several concentrations.

For experiment [10], the target named is Cytochrome P450 3A4 (Homo sapiens) (UniProt P08684). Put plainly: qHTS Assay for Activators of Cytochrome P450 3A4 (AID 885; active = well fitted curve in the direction sought with a large enough effect; an effect the other way counts as inactive or inconclusive; note: nearly all actives have a fitted effect of over 65% in size). The following applies: recombinant CYP3A4, Luciferin-PPXE luminescence, 60 min; series mostly up to 57.1 µM. In a few lines:
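Quantitative HTS format: compounds preincubated with 20nM human CYP3A4 and Luciferin-PPXE substrate at KM, reaction started by NADPH regeneration, stopped after 60 min, luciferase luminescence read 20 min later.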

Experiment [11] deals with Cytochrome P450 2C9 (Homo sapiens) (UniProt P11712). Kind of experiment: qHTS Assay for Inhibitors and Substrates of Cytochrome P450 2C9 (AID 883; active = well fitted curve in the direction sought with a large enough effect; an effect the other way counts as inactive or inconclusive; note: % is set by controls: 0 for no effect and ±100 for the full control effect; nearly all actives have a fitted effect of over 60% in size). Conditions: recombinant CYP2C9, luciferin-H luminescence, 60 min; series mostly up to 57.1 µM. In a few lines: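 Signal: luciferase luminescence reporting luciferin produced by CYP2C9. Conditions: 10nM enzyme, Luciferin-H 100uM at KM, 25mM KPO4, 37C, 60 min NADPH-driven reaction. Reference: 57uM sulphaphenazole as 100% inhibition.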
Cytochrome P450 2C9 (Homo sapiens), sequence (P11712 whole entry, looked up): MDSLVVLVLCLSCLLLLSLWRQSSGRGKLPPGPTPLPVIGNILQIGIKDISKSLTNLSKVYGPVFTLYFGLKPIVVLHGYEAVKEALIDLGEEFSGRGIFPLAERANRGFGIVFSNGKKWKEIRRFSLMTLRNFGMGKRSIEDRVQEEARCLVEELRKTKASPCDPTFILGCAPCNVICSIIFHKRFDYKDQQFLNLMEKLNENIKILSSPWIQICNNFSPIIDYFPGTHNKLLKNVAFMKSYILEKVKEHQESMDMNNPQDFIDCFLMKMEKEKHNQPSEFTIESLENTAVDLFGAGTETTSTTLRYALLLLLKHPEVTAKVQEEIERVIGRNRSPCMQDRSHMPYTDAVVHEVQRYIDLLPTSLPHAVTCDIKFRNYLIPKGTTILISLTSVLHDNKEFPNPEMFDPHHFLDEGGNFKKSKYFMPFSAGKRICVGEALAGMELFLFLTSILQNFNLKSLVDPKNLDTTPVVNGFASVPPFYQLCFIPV

Experiment [12] concerns the target Cytochrome P450 3A4 (Homo sapiens) (UniProt P08684). Kind of experiment: qHTS Assay for Inhibitors and Substrates of Cytochrome P450 3A4 (AID 884; active = well fitted curve in the direction sought with a large enough effect; an effect the other way counts as inactive or inconclusive; note: potency is the fitted concentration of half-maximal effect; nearly all actives have a fitted effect of over 50% in size). Conditions: recombinant CYP3A4, Luciferin-PPXE luminescence; series mostly up to 57.1 µM. The essentials: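 20 nM human CYP3A4 with 25 uM Luciferin-PPXE (at KM) in 200 mM KPO4, preincubated 10 min with compound; NADPH regeneration started a 60 min RT reaction. Luciferin detected by luminescence, normalized to 57 uM ketoconazole as full inhibition.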

In experiment [13] the target is Cytochrome P450 2C19 (Homo sapiens) (UniProt P33261). Kind of experiment: qHTS Assay for Inhibitors and Substrates of Cytochrome P450 2C19 (AID 899; active = well fitted curve in the direction sought with a large enough effect; an effect the other way counts as inactive or inconclusive; note: potency is the fitted concentration of half-maximal effect; nearly all actives have a fitted effect of over 60% in size). Conditions: recombinant CYP2C19, luciferin-H EGE luminescence; series mostly up to 11.4 µM. The essentials:
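Signal comes from luciferase acting on luciferin released by CYP2C19-mediated hydroxylation of Luciferin-H EGE, 10uM (KM). Assay mix: 5nM enzyme, 50mM KPO4; 60 min at 37C with NADPH regeneration. Data normalized against 57uM ketoconazole.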

Values without a mark were called inactive. Inconclusive results are not listed. The source made the active and inactive calls. Unless noted, calls come from the whole dose curve; as a rule, active = well fitted curve in either direction with a large enough effect (not every such curve was filed as active); inconclusive = small, poorly fitted or top-dose-only effect, or another doubt; inactive = flat fitted curve, though single readings scatter.

3',5'-cyclic-AMP phosphodiesterase 4B (Homo sapiens), sequence (Q07343 whole entry, looked up): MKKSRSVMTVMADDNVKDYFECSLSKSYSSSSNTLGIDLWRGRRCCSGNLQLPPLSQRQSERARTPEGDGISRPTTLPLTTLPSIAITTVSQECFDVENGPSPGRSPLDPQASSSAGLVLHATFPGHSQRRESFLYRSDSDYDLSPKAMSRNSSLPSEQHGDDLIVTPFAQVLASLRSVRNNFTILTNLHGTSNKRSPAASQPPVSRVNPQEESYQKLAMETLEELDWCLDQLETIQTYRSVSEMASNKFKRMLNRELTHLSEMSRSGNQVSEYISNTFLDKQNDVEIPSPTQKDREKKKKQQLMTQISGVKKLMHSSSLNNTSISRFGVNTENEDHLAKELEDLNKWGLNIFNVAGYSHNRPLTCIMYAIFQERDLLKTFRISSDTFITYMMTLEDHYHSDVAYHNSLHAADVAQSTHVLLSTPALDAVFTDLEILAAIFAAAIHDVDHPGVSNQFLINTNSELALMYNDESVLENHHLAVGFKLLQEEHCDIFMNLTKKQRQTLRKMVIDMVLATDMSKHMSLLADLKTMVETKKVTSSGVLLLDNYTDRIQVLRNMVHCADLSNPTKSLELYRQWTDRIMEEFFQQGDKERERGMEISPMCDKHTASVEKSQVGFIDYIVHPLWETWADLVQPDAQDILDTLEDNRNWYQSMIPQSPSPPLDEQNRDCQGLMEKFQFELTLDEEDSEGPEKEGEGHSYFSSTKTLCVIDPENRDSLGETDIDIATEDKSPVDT
Cytochrome P450 3A4 (Homo sapiens), sequence (P08684 whole entry, looked up): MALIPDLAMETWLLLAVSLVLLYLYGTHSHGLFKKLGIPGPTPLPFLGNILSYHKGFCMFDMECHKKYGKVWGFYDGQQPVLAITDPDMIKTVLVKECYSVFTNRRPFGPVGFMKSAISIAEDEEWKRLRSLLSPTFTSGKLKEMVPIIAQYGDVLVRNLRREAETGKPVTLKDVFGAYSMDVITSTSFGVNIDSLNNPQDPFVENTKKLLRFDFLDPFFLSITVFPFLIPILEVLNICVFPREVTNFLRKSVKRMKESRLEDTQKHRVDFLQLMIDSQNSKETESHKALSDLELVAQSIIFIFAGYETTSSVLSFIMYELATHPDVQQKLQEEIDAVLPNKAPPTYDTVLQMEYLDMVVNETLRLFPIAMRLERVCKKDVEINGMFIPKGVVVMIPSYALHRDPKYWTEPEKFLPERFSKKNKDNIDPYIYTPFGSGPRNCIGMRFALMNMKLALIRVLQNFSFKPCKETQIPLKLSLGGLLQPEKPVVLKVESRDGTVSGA
Cytochrome P450 2C19 (Homo sapiens), sequence (P33261 whole entry, looked up): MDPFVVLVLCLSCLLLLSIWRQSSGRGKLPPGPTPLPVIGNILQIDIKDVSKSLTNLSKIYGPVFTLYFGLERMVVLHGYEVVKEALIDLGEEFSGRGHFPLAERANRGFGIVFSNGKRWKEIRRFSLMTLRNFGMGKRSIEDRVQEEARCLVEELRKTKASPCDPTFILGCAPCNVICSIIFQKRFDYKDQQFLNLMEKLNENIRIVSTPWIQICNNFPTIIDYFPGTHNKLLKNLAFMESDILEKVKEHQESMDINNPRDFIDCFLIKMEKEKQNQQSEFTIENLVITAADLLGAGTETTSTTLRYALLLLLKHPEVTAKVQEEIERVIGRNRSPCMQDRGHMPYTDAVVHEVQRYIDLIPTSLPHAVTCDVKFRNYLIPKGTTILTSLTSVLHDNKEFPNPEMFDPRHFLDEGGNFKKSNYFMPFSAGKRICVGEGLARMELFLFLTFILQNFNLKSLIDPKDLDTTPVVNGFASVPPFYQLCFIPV

In the case of `CSCC[C@@H](N)P(C)(=O)O`, the values for the Potency in [1], in experiment [6] and in experiment [7] were greater than 11.4 µM, greater than 46 µM and greater than 9.22 µM, respectively. Further, the activity change, negative = inhibition was 10.2% in experiment [2], 2.01% in experiment [4] and 0.585% [at 11.4 µM] in [8]. In addition, the Potency result in [3] is “inactive”. In addition, the activity, negative = inhibition in experiment [5] was 13.5%. In [9], the outcome was inactive.
Take `NS(=O)(=O)c1ccc(-c2ccc([As](=O)(O)O)cc2)cc1`: the Potency in experiment [1] is greater than 11.4 µM; in experiment [6], greater than 46 µM; in experiment [7] it was greater than 9.22 µM. The activity change, negative = inhibition was 0.512% in [2], 17.3% in experiment [4] and 2.57% [at 11.4 µM] in [8]. Also, the Potency result in experiment [3] is “inactive”. For the same compound, in experiment [5], the activity, negative = inhibition was 6.23%. Besides, the call in experiment [9] was inactive.
Turning to `CC(C)c1nccn1Cc1ccc(Cl)cc1Cl`, the Potency in [1] was greater than 11.4 µM; in experiment [6] it was greater than 46 µM; in experiment [7], greater than 9.22 µM. The activity change, negative = inhibition is -14.8% in experiment [2], -21% in experiment [4] and -0.456% [at 11.4 µM] in [8]. The Potency result in experiment [3] was “inactive”. For the same compound, in experiment [5], the activity, negative = inhibition is 1.75%. Further, the compound was called inactive in experiment [9].
For the compound `N[C@H](Cc1ccc2oc3cc(=O)c4ccccc4c-3nc2c1)C(=O)O`, the Potency in experiment [1] was greater than 11.4 µM; in experiment [3], 1.26 µM (active); in experiment [6], greater than 46 µM; in experiment [7] it was greater than 9.22 µM. For the same compound, the activity change, negative = inhibition in experiment [2] is 25.4%; in [4], -17.2%; in [8] it was 0.331% [at 11.4 µM]. The activity, negative = inhibition in [5] was 7.75%. Further, the outcome in experiment [9] was inactive. For the same compound, in [10], the activity change, positive = activation is -32.5% [at 11.4 µM].
Consider `N[C@@H](CP(=O)(O)O)C(=O)O`, for which the figures for the Potency in experiment [1], in experiment [6] and in [7] were greater than 11.4 µM, greater than 46 µM and greater than 9.22 µM, respectively. In addition, the activity change, negative = inhibition in [2] is 0.329%; in experiment [4], 2.91%; in [8], 5.7% [at 11.4 µM]. Moreover, in experiment [3], the Potency entry is “inactive”. The activity, negative = inhibition in [5] was 2.68%. The result in experiment [9] was inactive.
In the case of `C[C@@]12CC[C@H](O[C@@H]3O[C@H](CO)[C@@H](O)[C@H](O)[C@@H]3O)C[C@@H]1CC[C@H]1[C@H]2CC[C@@]2(C)[C@@H](C3=CCOC3=O)CC[C@]12O`, the Potency in experiment [1] is greater than 11.4 µM; in experiment [6], greater than 46 µM; in [7], greater than 9.22 µM. The figures for the activity change, negative = inhibition in [2] and in [4] were -9.15% and 2.85%, respectively. The Potency result in experiment [3] is “inactive”. The activity, negative = inhibition in experiment [5] was 12.3%. In addition, in experiment [9], the outcome was inactive.
For `O=[As](O)(O)c1ccc(N=Nc2ccc([As](=O)(O)O)cc2)cc1`, the Potency in experiment [1] was greater than 11.4 µM; in experiment [6], greater than 46 µM; in experiment [7], greater than 9.22 µM. The activity change, negative = inhibition in [2] was 2.76%; in experiment [4], 2.59%; in [8], 2.69% [at 11.4 µM]. The Potency entry in experiment [3] was “inactive”. Besides, in experiment [5], the activity, negative = inhibition is 4.67%. Further, the compound was classed as inactive in [9].
In the case of `Cc1ccc(OP(=O)(Oc2ccc(C)cc2)N2C=Cc3ccccc3[C@H]2C#N)cc1`, the Potency was greater than 11.4 µM in experiment [1]; 3.98 µM (active) in experiment [3]; greater than 46 µM in experiment [6]; greater than 9.22 µM in experiment [7]; 2.51 µM (active) in [12]; 2.51 µM (active) in experiment [13]. In addition, the activity change, negative = inhibition in experiment [2] is 0.753%; in [4], -17.9%; in [8], 7.39% [at 11.4 µM]; in experiment [11], 45.9% [at 11.4 µM]. Moreover, the activity, negative = inhibition in experiment [5] is -13.5%. In addition, the result in experiment [9] was inactive. The activity change, positive = activation in experiment [10] is -91.2% [at 11.4 µM].
